PubChem BioAssay (NCI)
Compounds without any hit were thinned out: in the full panel of roughly 79,000, 15% have a hit. Unmarked numbers belong to inactive results. Calls of active or inactive are those of the source. Rule as the data show it: active = growth inhibition above about 70%; inactive = the rest. Where a SMILES comes first, the peptide text is derived from it. [ ]: non-standard residue; d: D form. ΔPro = O=C(O)[CH]1C=CCN1

Assay: NCI Yeast Anticancer Drug Screen. Data for the bub3 strain (AID 167)
Conditions: S. cerevisiae bub3 mutant strain, at 50.0 µM, stronger effect = higher value
How it was run: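 Screening used yeast with an engineered genetic alteration affecting cell cycle control. Compound-exposed cultures were compared with vehicle cultures, and reduced growth was taken as inhibition.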

Structure (SMILES) | growth inhibition
N#Cc1c(C#N)c(-c2ccccc2)n(-c2ccccc2)c1N | -11.2%
Cc1ccc(S(=O)(=O)N2CCSCCSCCSCCSCC2)cc1 | -8.9%
CCCOc1cc2c(cc1C(C)(C)c1ccccc1)OCO2 | -3.5%
CC(=O)NC(CCCc1ccccc1)C(=O)O (stereo not given) | 2.45%
CC1CC(=O)N2CCCNC2=C1C#N (stereo not given) | 3.75%
N#C/C(=C\c1c[nH]c2ccccc12)c1ccc([N+](=O)[O-])cc1 | -5.2%
CCCCCCCCCCCCCCCCS(=O)(=O)N/N=C/c1ccc(N(C)C)cc1 | 1.95%
O=C(O)C1C=CCN1C(=O)C1C=CCN1C(=O)C1C=CCN1 (stereo not given) (H-[ΔPro]-[ΔPro]-[ΔPro]-OH; configuration not given here) | 0.25%
Nc1nc2c(c(-c3ccccc3)n1)CN(CCCC(=O)O)C2=O | 11.9%
S=c1[nH]c(=S)c2nnn(-c3ccccc3)c2[nH]1 | -47.9%
[Cu+2].[O-]C1c2c(ccc3ccccc23)-c2ccccc2C1N=Nc1ccccc1.[O-]c1c(N=Nc2ccccc2)c2ccccc2c2ccc3ccccc3c12 (stereo not given) | -10.9%
CCC(C)NC(=O)C1C2CCC(C2)C1C(=O)NC(C)CC (stereo not given) | -7.5%
CN(C)c1ccc(/C=N/NC(=O)c2cnc3ccccc3c2)cc1 | 8.1%
CCOC(=O)c1ccc(NC(=O)Oc2ccc(C=O)cc2OC)cc1 | 20.1%
O=C(Nc1cc(Cl)c(I)cc1Cl)C(F)(F)F | 7.05%
[Mn+2].[Mn+2].c1ccc2c(c1)-c1nc-2nc2[n-]c(nc3nc(nc4[n-]c(n1)c1ccccc41)-c1ccccc1-3)c1cc3c4nc5nc(nc6[n-]c(nc7nc(nc([n-]4)c3cc21)-c1ccccc1-7)c1ccccc61)-c1ccccc1-5 | 0.4%
COC(=O)c1nc(N)nc(C(=O)OC)c1C(=O)c1ccc(Cl)cc1Cl | -8.3%
CCOC(=O)CSc1[nH]c2nc(C)nc(Cl)c2c1C#N | -3.45%
O=C(O)CCCCl | 12.7%
OCC=C1CCCCCC1 | 12.3%

Structure (SMILES) | growth inhibition
Cc1ncc([N+](=O)[O-])n1CCNC(=O)CCC(=O)NCCCn1ccnc1[N+](=O)[O-] | -31.8%
COc1cc(C(=O)Nc2ccc(S(=O)(=O)Nc3nc(C)cc(C)n3)cc2)cc(OC)c1OC | -4.9%
O=C1c2ccccc2C2(O)Oc3cccc(O)c3C12O (stereo not given) | 2.85%
CCc1ccc(C(O)C(=O)O)cc1 (stereo not given) | -2.7%
O=C(Sc1ccccc1)C1OC1c1ccccc1 (stereo not given) | 63.1%
O=C1OC(c2cccc(Cl)c2)=N/C1=C\c1cccc([N+](=O)[O-])c1 | 17.6%
CC12CCCC3(CC(=O)C(C)(C)C3C(=O)C1)C2 (stereo not given) | 9.6%
N#Cc1c(-c2ccccc2)ssc1=S | 11.8%
CC[N+](C)(CC)c1cccc(OC(=O)Nc2ccc(OC)cc2)c1 | 1.05%
Cc1ncc([N+](=O)[O-])n1CCNC(=O)CCn1ccnc1[N+](=O)[O-] | -18.7%
COc1ccc(-c2c(-c3ccccc3)c(-c3ccccc3)nn2-c2ccccc2)cc1 | 2.5%
N#C/C(=N\NC(=O)c1cccc(C(=O)N/N=C(\C#N)c2ccccc2Cl)n1)c1ccccc1Cl | -1.85%
[C-]#[N+]C1(c2ccccc2)C2CC3CC(C2)CC1C3 (stereo not given) | -4.25%
[Zn+2].c1ccc(-c2c3nc(c(-c4ccccc4)c4[n-]c(c(-c5ccccc5)c5nc(c(-c6ccccc6)c6[n-]c2c2ccccc62)-c2ccccc2-5)c2ccccc42)-c2ccccc2-3)cc1 | -23.9%
O=C(Nc1ccccc1)SC1CCCCC1 | 3.8%
O=C(Nc1ccc(Cl)c(Cl)c1)c1ccc(C(=O)Nc2ccc(Cl)c(Cl)c2)cc1 | -4.85%
O=C(CN1CCOCC1)Nc1ccc(S(=O)(=O)c2ccc([N+](=O)[O-])cc2)cc1 | 96.7% (active)
CCCCOC(=O)/C=C/C(=O)N1CCN(C(=O)/C=C/C(=O)OCCCC)C(C)C1 (stereo not given) | 24.9%
O=C(c1ccccc1)c1ccc(Cl)c(Cl)c1 | 6.65%
CNc1ccccc1C(=O)N/N=C/c1c(O)ccc2ccccc12 | 36.1%

Assay: NCI Yeast Anticancer Drug Screen. Data for the mlh1 rad18 strain (AID 175)
Conditions: S. cerevisiae mlh1 rad18 strain growth inhibition; at 50.0 µM; stronger effect = higher value
How it was run: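 A repair-deficient yeast strain is exposed to test compound, and growth is scored relative to vehicle-treated controls.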

Structure (SMILES) | growth inhibition
N#Cc1c(C#N)c(-c2ccccc2)n(-c2ccccc2)c1N | -22.1%
Cc1ccc(S(=O)(=O)N2CCSCCSCCSCCSCC2)cc1 | -39.1%
CCCOc1cc2c(cc1C(C)(C)c1ccccc1)OCO2 | -15.4%
CC(=O)NC(CCCc1ccccc1)C(=O)O (stereo not given) | -18.9%
CC1CC(=O)N2CCCNC2=C1C#N (stereo not given) | 26.1%
N#C/C(=C\c1c[nH]c2ccccc12)c1ccc([N+](=O)[O-])cc1 | -4.1%
CCCCCCCCCCCCCCCCS(=O)(=O)N/N=C/c1ccc(N(C)C)cc1 | 13.7%
O=C(O)C1C=CCN1C(=O)C1C=CCN1C(=O)C1C=CCN1 (stereo not given) (H-[ΔPro]-[ΔPro]-[ΔPro]-OH; configuration not given here) | -31.5%
Nc1nc2c(c(-c3ccccc3)n1)CN(CCCC(=O)O)C2=O | -0.45%
S=c1[nH]c(=S)c2nnn(-c3ccccc3)c2[nH]1 | -34%
[Cu+2].[O-]C1c2c(ccc3ccccc23)-c2ccccc2C1N=Nc1ccccc1.[O-]c1c(N=Nc2ccccc2)c2ccccc2c2ccc3ccccc3c12 (stereo not given) | -20.2%
CCC(C)NC(=O)C1C2CCC(C2)C1C(=O)NC(C)CC (stereo not given) | 7%
CN(C)c1ccc(/C=N/NC(=O)c2cnc3ccccc3c2)cc1 | 17.4%
CCOC(=O)c1ccc(NC(=O)Oc2ccc(C=O)cc2OC)cc1 | 7.2%
O=C(Nc1cc(Cl)c(I)cc1Cl)C(F)(F)F | 18.8%
[Mn+2].[Mn+2].c1ccc2c(c1)-c1nc-2nc2[n-]c(nc3nc(nc4[n-]c(n1)c1ccccc41)-c1ccccc1-3)c1cc3c4nc5nc(nc6[n-]c(nc7nc(nc([n-]4)c3cc21)-c1ccccc1-7)c1ccccc61)-c1ccccc1-5 | 21.8%
COC(=O)c1nc(N)nc(C(=O)OC)c1C(=O)c1ccc(Cl)cc1Cl | -3.25%
CCOC(=O)CSc1[nH]c2nc(C)nc(Cl)c2c1C#N | 16.6%
O=C(O)CCCCl | 26%
OCC=C1CCCCCC1 | 2.95%

Structure (SMILES) | growth inhibition
Cc1ncc([N+](=O)[O-])n1CCNC(=O)CCC(=O)NCCCn1ccnc1[N+](=O)[O-] | 14.9%
COc1cc(C(=O)Nc2ccc(S(=O)(=O)Nc3nc(C)cc(C)n3)cc2)cc(OC)c1OC | -10.4%
O=C1c2ccccc2C2(O)Oc3cccc(O)c3C12O (stereo not given) | 49.9%
CCc1ccc(C(O)C(=O)O)cc1 (stereo not given) | -3.75%
O=C(Sc1ccccc1)C1OC1c1ccccc1 (stereo not given) | 80.5% (active)
O=C1OC(c2cccc(Cl)c2)=N/C1=C\c1cccc([N+](=O)[O-])c1 | 2%
CC12CCCC3(CC(=O)C(C)(C)C3C(=O)C1)C2 (stereo not given) | 6.2%
N#Cc1c(-c2ccccc2)ssc1=S | 12.6%
CC[N+](C)(CC)c1cccc(OC(=O)Nc2ccc(OC)cc2)c1 | 14.3%
Cc1ncc([N+](=O)[O-])n1CCNC(=O)CCn1ccnc1[N+](=O)[O-] | -22.9%
COc1ccc(-c2c(-c3ccccc3)c(-c3ccccc3)nn2-c2ccccc2)cc1 | 20.9%
N#C/C(=N\NC(=O)c1cccc(C(=O)N/N=C(\C#N)c2ccccc2Cl)n1)c1ccccc1Cl | 4.2%
[C-]#[N+]C1(c2ccccc2)C2CC3CC(C2)CC1C3 (stereo not given) | 9.35%
[Zn+2].c1ccc(-c2c3nc(c(-c4ccccc4)c4[n-]c(c(-c5ccccc5)c5nc(c(-c6ccccc6)c6[n-]c2c2ccccc62)-c2ccccc2-5)c2ccccc42)-c2ccccc2-3)cc1 | -36.8%
O=C(Nc1ccccc1)SC1CCCCC1 | -1.9%
O=C(Nc1ccc(Cl)c(Cl)c1)c1ccc(C(=O)Nc2ccc(Cl)c(Cl)c2)cc1 | 30.3%
O=C(CN1CCOCC1)Nc1ccc(S(=O)(=O)c2ccc([N+](=O)[O-])cc2)cc1 | 26.1%
CCCCOC(=O)/C=C/C(=O)N1CCN(C(=O)/C=C/C(=O)OCCCC)C(C)C1 (stereo not given) | 34.6%
O=C(c1ccccc1)c1ccc(Cl)c(Cl)c1 | -8.05%
CNc1ccccc1C(=O)N/N=C/c1c(O)ccc2ccccc12 | 2.45%
